From PubChem BioAssay (Tox21) come the findings set out here.

Experiment [1] can be described thus: qHTS assay to identify small molecule agonists of the estrogen receptor alpha (ER-alpha) signaling pathway in the presence of an antagonist - cell viability counter screen (AID 1259386).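 Also: cells exposed to compounds for 22 h at 37 °C before the viability read; nearly all actives have a fitted effect of over 30% in size.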 Also: potency is read from the fitted curve at half-maximal effect. The method in brief: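 VM7Luc4E2, stripped-serum pre-culture 5 d; 24hr plating; +ICI-182,780 10.0nM final; cpds 15 conc, 22hr, 37C/5% CO2; CellTiter-Fluor added at 21hr, fluorescence 1hr later.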

The target of experiment [2] is Progesterone receptor (Homo sapiens) (UniProt P06401). Briefly: qHTS assay to identify small molecule agonists of the progesterone receptor (PR) signaling pathway (AID 1346784; calls by dose curve; also: % is scaled to controls: 0 for no effect and ±100 for the full control effect; nearly all actives have a fitted effect of over 30% in size). The method in brief:
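Agonist mode, quantitative HTS format in a HEK 293T line expressing a UAS-controlled beta-lactamase reporter; 16 hr compound exposure at 37C in 2% charcoal-stripped FBS, then LiveBLAzer B/G FRET fluorescence.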
(Quantitative high-throughput screening tests each substance at several concentrations.)

Experiment [3] shares this target. Briefly: qHTS assay to identify small molecule antagonists of the progesterone receptor (PR) signaling pathway (AID 1346795; active = well fitted inhibition curve with a large enough effect in the signal ratio in the repeat runs, not every such curve was filed as active; the % refers to the signal ratio; also: % is scaled to controls: 0 for no effect and ±100 for the full control effect). In short, it runs like this:
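HEK293T PR-UAS-bla reporter cells in charcoal-stripped serum (2%) received compound after a 6 hr settling period, followed by R5020 agonist at 1 nM final; 16 hr incubation preceded the FRET substrate step and fluorescence measurement.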

Experiment [4] can be described thus: qHTS assay to identify small molecule antagonists of the progesterone receptor (PR) signaling pathway - cell viability counter screen (AID 1346798). Also: nearly all actives have a fitted effect of over 50% in size. Also: potency is read from the fitted curve at half-maximal effect. The method in brief: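 Same-well multiplex: after 16 hr at 37C with compound and R5020 stimulation, HEK293T cells carrying a UAS-bla reporter received LiveBLAzer substrate (2 hr RT), then CellTiter-Glo (30 min RT) for luminescent viability.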

Experiment [5] is described as follows: qHTS assay to identify small molecule antagonists of the TGF-beta/Smad signaling pathway - cell viability counter screen (AID 1346824). Also: nearly all actives have a fitted effect of over 50% in size. Also: potency is read from the fitted curve at half-maximal effect. The method in brief: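 Cytotoxicity counter-screen run in the same wells as the beta-lactamase Smad reporter read: CellTiter-Glo luminescence after 30 min at room temperature. HEK 293T SBE-bla cells had 5 hr compound exposure at 37 C with TGF-beta1 (0.25 ng/mL stock).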

Experiment [6] in a line: qHTS assay to identify small molecule agonists of the TGF-beta/Smad signaling pathway - cell viability counter screen (AID 1346829). Also: nearly all actives have a fitted effect of over 45% in size. Also: potency is read from the fitted curve at half-maximal effect. The method in brief: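 CellTiter-Glo luminescence readout; SBE-bla HEK 293T cells, overnight plating, compound 5 hr at 37 C/5% CO2, then bla substrate 2 hr RT, then CellTiter-Glo 30 min RT.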
The nature of experiment [7]: qHTS assay to identify small molecule agonists of the TGF-beta/Smad signaling pathway (AID 1346859; active = well fitted activation curve with a large enough effect in the signal ratio in the repeat runs, not every such curve was filed as active; the % refers to the signal ratio; also: series mostly up to about 77 µM; % is scaled to controls: 0 for no effect and ±100 for the full control effect). In short, it runs like this: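 Smad-responsive beta-lactamase reporter cells (HEK 293T) received compounds from DMSO stocks after overnight attachment, were incubated 5 hr, then treated 2 hr with FRET substrate before dual-emission fluorescence measurement (405 nm excitation).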

The target in experiment [8] is Thyrotropin-releasing hormone receptor (Homo sapiens) (UniProt P34981). Briefly: qHTS assay to identify small molecule antagonists of the thyrotropin-releasing hormone receptor (TRHR) signaling pathway (AID 1346877; active = well fitted inhibition curve with a large enough effect in the repeat runs, not every such curve was filed as active; also: series mostly up to about 51 µM; % is scaled to controls: 0 for no effect and ±100 for the full control effect). The method in brief:
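Intracellular calcium fluorescence, read kinetically every second over 3 min, reports TRH-evoked signalling in HEK293 cells carrying TRHR. Test compounds were added 5 min ahead of a 1 nM TRH challenge.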

Experiment [9] has the same target. Briefly: qHTS assay to identify small molecule agonists of the thyrotropin-releasing hormone receptor (TRHR) signaling pathway (AID 1346891; calls by dose curve;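 also: HEK293 cells expressing TRHR with calcium dye readout; series mostly up to about 58 µM; % is scaled to controls: 0 for no effect and ±100 for the full control effect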). The method in brief: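 Agonist-mode calcium mobilisation screen: TRHR-transfected HEK293 cells cultured overnight (18 h), dye-loaded for 2 h at 37 °C, exposed to compounds, and monitored by fluorescence for 3 min.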
The nature of experiment [10]: Caspase-3/7 induction in HepG2 cells by small molecules, qHTS assay (AID 1346978). Also: % is scaled to controls: 0 for no effect and ±100 for the full control effect; nearly all actives have a fitted effect of over 15% in size. In short, it runs like this: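 Caspase-3/7 induction was measured by Caspase-Glo 3/7 luminescence (30 min, room temperature) after a 17 hr compound exposure of wild-type HepG2 cells seeded at 2,000 per well and pre-incubated 5 hr.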
The nature of experiment [11]: Caspase-3/7 induction in CHO-K1 cells by small molecules, qHTS cell viability counter screen (AID 1346979). Also: nearly all actives have a fitted effect of over 35% in size. Also: potency is read from the fitted curve at half-maximal effect. The method in brief: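 In the same wells as the caspase read, viability of compound-treated wild-type CHO-K1 cells was assessed using CellTiter-Fluor, added after 16hr at 37C and measured by fluorescence following 1hr further incubation.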
The nature of experiment [12]: Caspase-3/7 induction in CHO-K1 cells by small molecules, qHTS assay (AID 1346980). Also: % is scaled to controls: 0 for no effect and ±100 for the full control effect; nearly all actives have a fitted effect of over 15% in size. In short, it runs like this:
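Luminescent Caspase-Glo 3/7 read (30min, room temperature) quantified apoptosis induction. Cells were wild-type CHO-K1, treated with compound for 17hr at 37 C and 5% CO2.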

A short description of experiment [13]: Caspase-3/7 induction in HepG2 cells by small molecules, qHTS cell viability counter screen (AID 1346981). Also: nearly all actives have a fitted effect of over 30% in size. Also: potency is read from the fitted curve at half-maximal effect. The method in brief:
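HepG2, WT, 2,000 cells/well; 5 hr pre-incubation 37 C/5% CO2; compound pin-transferred from DMSO; 16 hr exposure; CellTiter-Fluor, 1 hr; fluorescence read.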

The target in experiment [14] is Cytochrome P450 2D6 (Homo sapiens) (UniProt P10635). Briefly: Cytochrome P450 Family 2 Subfamily D Member 6 (CYP2D6) small molecule antagonists: luciferase reporter qHTS assay (AID 1671196). Also: nearly all actives have a fitted effect of over 50% in size. Also: potency is read from the fitted curve at half-maximal effect. The method in brief: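 Read-out is luminescence from luciferin formed by CYP2D6 turnover of a proluciferin substrate, recorded as relative luminescence units. Reactions ran 1 h at room temperature after NADPH regeneration solution was added.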
Chain of Cytochrome P450 2D6 (Homo sapiens) (P10635 whole entry, looked up): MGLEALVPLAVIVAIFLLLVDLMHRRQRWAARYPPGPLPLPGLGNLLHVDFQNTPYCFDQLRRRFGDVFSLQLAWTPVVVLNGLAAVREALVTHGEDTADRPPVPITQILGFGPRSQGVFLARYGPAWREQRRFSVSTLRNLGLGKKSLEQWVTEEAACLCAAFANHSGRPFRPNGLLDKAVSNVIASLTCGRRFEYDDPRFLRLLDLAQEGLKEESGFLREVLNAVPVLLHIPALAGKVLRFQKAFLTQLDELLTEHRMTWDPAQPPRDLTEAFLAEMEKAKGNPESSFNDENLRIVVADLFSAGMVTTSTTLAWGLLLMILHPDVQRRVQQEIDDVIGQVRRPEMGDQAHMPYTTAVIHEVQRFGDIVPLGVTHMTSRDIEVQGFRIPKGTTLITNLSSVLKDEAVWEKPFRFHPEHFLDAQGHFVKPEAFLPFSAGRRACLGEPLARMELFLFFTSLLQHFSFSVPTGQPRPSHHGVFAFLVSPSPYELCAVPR

Experiment [15] in a line: qHTS assay to identify small molecule agonists of the progesterone receptor (PR) signaling pathway - cell viability counter screen (AID 1346799; calls by dose curve; also: nearly all actives have a fitted effect of over 45% in size; also: potency is read from the fitted curve at half-maximal effect). In short, it runs like this:
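Counter screen for cytotoxicity: compound-treated PR-UAS-bla HEK293T cells (16 hr, 37C, 5% CO2) were assayed with CellTiter-Glo, luminescence measured after 30 min at room temperature.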

Experiment [16] is described as follows: Human pregnane X receptor (PXR) small molecule agonists, qHTS cell viability counter screen (AID 1346977). Also: nearly all actives have a fitted effect of over 50% in size. Also: potency is read from the fitted curve at half-maximal effect. The method in brief:
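Measures live-cell protease fluorescence (CellTiter-Fluor) in PXR-Luc HepG2 cells treated 24hr with compounds at 37C. Cells had 5hr to attach before pin transfer of DMSO solutions.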

Experiment [17] deals with Nuclear receptor subfamily 1 group I member 2 (Rattus norvegicus) (UniProt Q9R1A7). Briefly: Rat pregnane X receptor (rPXR) activation by small molecules, qHTS assay (AID 1346983). Also: % is scaled to controls: 0 for no effect and ±100 for the full control effect; nearly all actives have a fitted effect of over 20% in size. The conditions noted are these: rPXR luciferase reporter cells, One-Glo luminescence, 24 h; hits give high values. The method in brief: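 Luminescent readout (One-Glo luciferase, 30 min room temperature) followed 24 hr compound treatment at 37 C of rPXR cells plated 2,000 per well and preincubated 5hr; qHTS format with compounds delivered in DMSO.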
Chain of Nuclear receptor subfamily 1 group I member 2 (Rattus norvegicus) (Q9R1A7 whole entry, looked up): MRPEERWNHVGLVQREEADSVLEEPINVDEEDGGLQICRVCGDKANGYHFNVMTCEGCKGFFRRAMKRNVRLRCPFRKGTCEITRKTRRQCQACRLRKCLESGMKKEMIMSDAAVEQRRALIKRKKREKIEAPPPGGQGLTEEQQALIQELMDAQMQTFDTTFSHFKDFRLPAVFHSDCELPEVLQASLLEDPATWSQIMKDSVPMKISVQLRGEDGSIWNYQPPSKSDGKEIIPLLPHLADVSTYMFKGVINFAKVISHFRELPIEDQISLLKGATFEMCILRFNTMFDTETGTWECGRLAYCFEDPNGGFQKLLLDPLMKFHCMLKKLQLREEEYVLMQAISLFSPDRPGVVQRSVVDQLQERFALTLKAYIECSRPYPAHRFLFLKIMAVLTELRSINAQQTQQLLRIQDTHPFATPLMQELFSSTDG

The target of experiment [18] is Nuclear receptor subfamily 1 group I member 2 (Homo sapiens) (UniProt O75469). Briefly: Human pregnane X receptor (PXR) small molecule agonists, qHTS assay (AID 1346982). Also: nearly all actives have a fitted effect of over 35% in size. Also: potency is read from the fitted curve at half-maximal effect. In short, it runs like this: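 Luciferase signal from ONE-Glo (30 min, room temperature) measured activation of hPXR-driven CYP3A4 reporter expression in PXR-Luc HepG2 cells treated with compounds for 24 hr at 37 C.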
Chain of Nuclear receptor subfamily 1 group I member 2 (Homo sapiens) (O75469 whole entry, looked up): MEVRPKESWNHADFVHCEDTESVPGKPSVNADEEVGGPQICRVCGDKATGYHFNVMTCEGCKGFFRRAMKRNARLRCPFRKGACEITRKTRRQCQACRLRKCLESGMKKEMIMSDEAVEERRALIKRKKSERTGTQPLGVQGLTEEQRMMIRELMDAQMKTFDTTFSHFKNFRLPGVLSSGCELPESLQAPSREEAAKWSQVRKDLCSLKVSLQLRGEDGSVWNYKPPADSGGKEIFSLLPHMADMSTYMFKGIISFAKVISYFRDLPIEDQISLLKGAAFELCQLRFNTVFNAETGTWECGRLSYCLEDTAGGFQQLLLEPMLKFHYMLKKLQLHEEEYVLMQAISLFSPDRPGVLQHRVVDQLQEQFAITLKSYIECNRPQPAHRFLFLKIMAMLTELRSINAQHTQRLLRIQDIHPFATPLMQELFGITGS

For experiment [19] the target is unchanged. Briefly: Human pregnane X receptor (PXR) activation by small molecules, qHTS assay (AID 1346985). Also: potency is read from the fitted curve at half-maximal effect; nearly all actives have a fitted effect of over 40% in size. In short, it runs like this: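 DPX-2 cells (HepG2 co-transfected with a PXR response element and a CYP3A4-promoter luciferase construct) were seeded at 2,000 per well, rested 5 hr at 37C, then exposed to DMSO-dissolved compounds for 24 hr. Activation was read as luciferase luminescence.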

The structures appear in SMILES notation. “And” between values parts separate entries of the source, which are not always exact repeats. Identical values can stand only once. A number with no mark means an inactive call. Inconclusive results are not listed. The source made the active and inactive calls. Unless noted, calls follow the shape of the dose curve; as a rule, active = well fitted curve in the direction sought with a large enough effect in the repeat runs; inconclusive = weak or mixed curves; inactive = no such curve, though single readings can be large; an effect the other way counts as inactive or inconclusive.

Chain of Progesterone receptor (Homo sapiens) (P06401 whole entry, looked up): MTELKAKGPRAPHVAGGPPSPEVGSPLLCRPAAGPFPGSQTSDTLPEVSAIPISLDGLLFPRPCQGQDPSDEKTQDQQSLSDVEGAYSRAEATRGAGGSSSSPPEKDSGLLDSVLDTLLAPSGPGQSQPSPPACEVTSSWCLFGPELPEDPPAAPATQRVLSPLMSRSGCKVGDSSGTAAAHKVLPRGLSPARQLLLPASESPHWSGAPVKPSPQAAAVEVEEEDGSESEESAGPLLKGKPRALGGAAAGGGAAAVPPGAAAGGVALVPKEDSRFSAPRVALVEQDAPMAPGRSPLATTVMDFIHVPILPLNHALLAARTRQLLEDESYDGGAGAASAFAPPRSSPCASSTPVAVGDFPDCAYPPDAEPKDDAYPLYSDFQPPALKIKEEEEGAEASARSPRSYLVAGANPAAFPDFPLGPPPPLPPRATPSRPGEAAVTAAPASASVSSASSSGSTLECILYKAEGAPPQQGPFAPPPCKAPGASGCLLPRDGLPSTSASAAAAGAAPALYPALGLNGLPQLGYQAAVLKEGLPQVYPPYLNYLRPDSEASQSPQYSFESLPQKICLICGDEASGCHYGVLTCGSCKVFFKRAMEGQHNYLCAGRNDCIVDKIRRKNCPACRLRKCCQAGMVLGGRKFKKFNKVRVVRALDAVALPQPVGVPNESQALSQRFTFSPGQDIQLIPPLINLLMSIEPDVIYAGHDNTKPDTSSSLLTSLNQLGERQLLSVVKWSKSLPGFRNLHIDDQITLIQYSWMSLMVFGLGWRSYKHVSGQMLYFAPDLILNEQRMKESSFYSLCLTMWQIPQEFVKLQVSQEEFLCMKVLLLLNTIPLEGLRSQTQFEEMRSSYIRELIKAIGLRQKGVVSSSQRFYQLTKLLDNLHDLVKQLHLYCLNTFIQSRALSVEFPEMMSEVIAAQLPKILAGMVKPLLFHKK
Chain of Thyrotropin-releasing hormone receptor (Homo sapiens) (P34981 whole entry, looked up): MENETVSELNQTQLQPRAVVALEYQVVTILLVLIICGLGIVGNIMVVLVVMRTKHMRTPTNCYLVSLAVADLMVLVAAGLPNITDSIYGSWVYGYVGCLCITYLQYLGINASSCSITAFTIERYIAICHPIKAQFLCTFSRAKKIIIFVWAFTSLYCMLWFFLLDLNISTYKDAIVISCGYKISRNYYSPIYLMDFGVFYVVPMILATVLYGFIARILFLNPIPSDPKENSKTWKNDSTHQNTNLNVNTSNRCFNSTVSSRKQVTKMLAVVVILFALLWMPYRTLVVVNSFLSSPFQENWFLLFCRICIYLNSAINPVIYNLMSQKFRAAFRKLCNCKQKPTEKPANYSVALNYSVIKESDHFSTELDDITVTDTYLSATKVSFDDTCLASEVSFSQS

Turning to `c1cnccn1`, the Potency entry in [1], in [2], in [3], in [4], in [5] and in [6] was “inactive” throughout. Also, the Potency entry in experiment [7], in experiment [8], in experiment [10], in experiment [11], in experiment [12] and in experiment [13] was “inactive” each time. Further, the Potency result in [14] is “inactive”. In addition, the result in experiment [9] was inactive.

On to `CCCCNS(=O)(=O)c1ccc(C)cc1`, for which the Potency result in experiment [1], in experiment [2], in experiment [4], in [15], in experiment [5] and in experiment [6] was “inactive” each time. For the same compound, the Potency entry in [7], in experiment [8], in experiment [16], in [11] and in [13] was “inactive” in each case. For the same compound, the outcome in [9] was inactive.

Turning to `CN1CCC[C@@H]1CCO[C@](C)(c1ccccc1)c1ccc(Cl)cc1`, the Potency entry in experiment [1], in [2], in experiment [5], in experiment [6], in experiment [7] and in [8] was “inactive” throughout. Further, in experiment [12], the Potency entry is “inactive”. Also, the Potency was 21.1 µM (active) in experiment [4], 8.41 µM (active) in [15], 21.1 µM (active) in experiment [16] and 26.6 µM (active) in experiment [11]. Moreover, the compound was called inactive in experiment [9]. For the same compound, the max activation in experiment [17] is 6.7%.

In the case of `Cc1cc(C)c(/C=C2\C(=O)Nc3ccccc32)[nH]1`, in [1], the Potency was 7.5 µM (active). Further, the Potency entry in experiment [2], in experiment [4], in experiment [15], in experiment [5], in experiment [6] and in experiment [7] was “inactive” throughout. Moreover, the Potency result in experiment [8], in experiment [11], in [18] and in experiment [14] was “inactive” in each case. Besides, the max activation in [17] is -0.232%.

Take `O=C(O)c1cc(O)c2ccccc2c1O`: the Potency in experiment [1] was 27.3 µM (active); in experiment [5], 4.9 µM (active); in [6], 3.09 µM (active); in experiment [16] it was 7.7 µM (active); in [11], 6.11 µM (active); in experiment [13], 9.69 µM (active). Further, the Potency is 1.93 µM (active) in experiment [18] and 35.6 µM (active) in [14]. The Potency entry in experiment [2], in [4], in experiment [15], in experiment [8], in experiment [10] and in experiment [12] was “inactive” throughout. For the same compound, in [9], the compound was called inactive.

For `CC[N+](CC)(CC)CCOC(=O)C(C1CCCC1)C1CCCC1`, the Potency result in experiment [1], in experiment [2], in [3], in experiment [4], in [5] and in experiment [6] was “inactive” in each case. The Potency result in experiment [7], in experiment [8], in experiment [11], in [12], in [13] and in experiment [18] was “inactive” each time. Besides, in experiment [9], the compound was classed as inactive. In addition, in experiment [14], the Potency is 1.95 µM (active).

For the compound `CN1CCCCC1CCN1c2ccccc2Sc2ccc(S(C)=O)cc21` (stereo not given), the Potency entry in experiment [1], in experiment [2], in [3], in [5], in [6] and in [7] was “inactive” in each case. In addition, the Potency entry in experiment [8], in experiment [10] and in experiment [12] was “inactive” in each case. Also, in experiment [9], the call was inactive. In addition, the figures for the Potency in [18], in [19] and in [14] were 4.73 µM (active), 15.8 µM (active) and 0.0871 µM (active), respectively. Besides, the max activation in experiment [17] was -2.96% and -0.765%.

For the compound `OCC(F)(F)F`, the Potency result in [1], in experiment [2], in experiment [3], in experiment [4], in experiment [5] and in [7] was “inactive” in each case. The Potency result in experiment [8], in experiment [16], in experiment [11], in experiment [12], in [13] and in [18] was “inactive” in each case. Also, the Potency result in experiment [14] was “inactive”. Besides, the result in [9] was inactive.

As to `CC(C)=CCNc1ncnc2c1ncn2[C@@H]1O[C@H](CO)[C@@H](O)[C@H]1O`, the Potency entry in experiment [1], in [2], in experiment [3], in [4], in [7] and in experiment [8] was “inactive” throughout. The Potency entry in experiment [12] and in experiment [14] was “inactive” each time. In [9], the call was inactive. Further, the Potency in experiment [16] is 13.3 µM (active); in experiment [11], 11.9 µM (active); in experiment [18], 9.44 µM (active).
